From the supplement of paper PMC6555819 come the findings set out here.

This test concerns VDR:RXRa (NR concentration 270 nM, RXRa partner concentration 90 nM). Put plainly: PBM binding z-score (relative to random genomic background probes); higher = stronger binding; sequences stand for … in GC…GCGATTGACAGCGTAGAATGAAGG
On the procedure:
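Protein-binding microarray (Agilent 4x180K custom design, double-stranded 60-nt probes: 5' GC cap, 34-nt variable region, 24-nt constant primer region; full probe sequence given). Purified or IVT nuclear receptor:RXRα heterodimers (3:1 NR:RXRα, mostly 270:90 nM) or homodimers were incubated for 1 h in PBS with 2% milk and no ligand, then detected with Alexa488 antibodies. Fluorescence from o1-orientation probes (~5 replicates averaged) was converted to z-scores against 500 random hg19 background probes. Variable regions are seed direct-repeat (DR0–DR5) sites, all their single-nucleotide variants and half-site ablations.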
As to GCTGCTAGATCAACTGATGGTCAGCTAAAGCTCG, the PBM binding z-score was -0.766.

CGTCCAAGGTCATAGGAGGTCTGTGAAGACAGAT displayed a PBM binding z-score of 4.72.

In turn, CCTGCTAGGTCATGGTCAGCTGATCTACAGTATG gave a PBM binding z-score of 1.95. Regarding ATCTCTAGGTAACGAAGTTCAGTGAATGCCGAAC, the PBM binding z-score came to 2.56. With ATAACAAGGTGATCGTGAGGTCGTTGATACTAAC the figure was 2.97; with CCTCGGAGGACACAAGGTCAGAGCTGTCCGCTTT, 1.88; with TAGCCTAGGTCAATCAGGGGCCAGTATAGAAAGC, 2.32. With ATACCAAGGTGATCGTGAGGACGTTGATACTAAC the figure was 0.664. With GGAACGAGGGCAAGTAGATAGCAGAGTTTGATGG the figure was 0.536; with TTCCCAAGGTGAGCTGAGGTCGTTGATCCAACTC, 4.13. Sequence ATCTCTAGGTAAAGATCAGTGAAAGATCGATAGA returned a PBM binding z-score of -0.0816. Sequence TCTGCTAGGTCAACGATGGTCAACTAATCTGCTA yielded a PBM binding z-score of 2.27. With TAGCCTAGGTCATGAGCCAGTATACCACGCGAAC the figure was 1.88; with CCAGTCAGGTGAGAAGGTAACTCAGCCTCGATTA, -0.296; with GGAACGAGGGAAAGTTGATAGCAGAGTTTGATGG, -0.524. With CGACCAAGGTCAGAGAGGTCAGTGAATGCCGAGT the figure was 7.47. With CGAACTAGGTCAGAACAGGATAGTGAAGGATGAT the figure was 0.322; with TCTCTTAGTTGAAGGGCAACCGACGAGTCCGTTT, 0.951. ACTAGCAGGCCAAGGGTCACTCGAGATTAGTCCG gave a PBM binding z-score of 2.56. The value for CCTACTGGGCCATCCGGTCATTGATATCAACGTT was 0.0642.

CGAACTAGGTCATTGACAGGACAGTGACTAGTAA came in with a PBM binding z-score of 2.42.

Regarding TCGAGTAGGTTAGCAATGGGGCATTCAGCTTTCT, the PBM binding z-score was -0.142. The value for GCGACTCGGGCAAAGCAGGTTACCATAAGGTTGG was -0.491. With GGAACGAGGGCATTCGAGTTGATTGCATGGCGAT the figure was 3.81. The value for TCTTGTAGATCAAGCAGGTTAAGAATGCCTGAGT was 0.48. As for GGGACTGGGGCAAAGCAGGTTACCATAAGGTTGG, the PBM binding z-score was 0.732. For the sequence GCTTACGGGTCAAAGGTTTTAGCATGAATAGAAT, the PBM binding z-score worked out at 4.08. With CGTCCAAAGTCATAGGAGGTCAGTGAAGACAGAT, the PBM binding z-score worked out at 3.12. GGAACGAGGGGATTCGAGTTGATAGCATGGCGAT: the PBM binding z-score is 0.173. Regarding ATCACTAGGTAAAGTTCAGTGAAAGATCGATAGA, the PBM binding z-score was found to be 1.21. As for TTACGAAGGTGAGCTGAGGTCGTTGATCCAACTC, the PBM binding z-score turned out to be 4.16. Take CCGAGTACGTTATGGGGCATTCAGGCAACGGTGA: the PBM binding z-score amounted to 0.216. The value for AACGAAAGGTCGTGAGGTGAGTATACAGAAAGGC was 3.68. Take ATACCAAGGTGATCGTGAGGTAGTTGATACTAAC: the PBM binding z-score is -0.169. Take CCGACTAGGGCAAGGTTACCATAACGCACAGCCA: the PBM binding z-score amounted to 0.178. The value for CTCGAAAGGTCGGTTGAGGTGAGGATACGGATAA was 2.29. Sequence GCGACTGGGGCATCAGAAGGTTACCATAACTTAA gave a PBM binding z-score of 0.169. With TCATATACGTAAACAGGTGAAAGTCCGTAAGTTA the figure was 1.38; with TTAATGAGGTTAAAGATCAGGGAACGTGGCGTCG, 2.4.

Turning to TCTTATAGGTAAATGCTAGGTGAAAGTCCGATCT, the PBM binding z-score amounted to 0.709.
